Consider 81 compounds from PubChem BioAssay AID624416 (The Scripps Research Institute Molecular Screening Center, 2012).

In all, about 360,000 compounds went through this assay and about 1,500 (0.42%) were called active. What follows is part of a selection rich in actives, with near analogues and random picks from the rest. Values without a mark were called inactive. No stated cut-off is given here; in the data, active means inhibition above about 8.5%; inactive means the rest.

In this assay the test system is HIV-1 gp120 / PG9 antibody interaction. Briefly: binders of HIV-1 gp120 antibody PG9, primary screen, biochemical, TR-FRET (AID 624416). The conditions noted are these: TR-FRET gp120-PG9 antibody binding; at 6.7 µM; stronger effect = higher value. Background: Time-resolved FRET reads energy transfer from a long-lived donor to a nearby acceptor.
What is called inhibition is the drop in the measured response relative to a control, in per cent. For `CCCCCCCCN1C(=O)[C@@H](CC(=O)NCc2ccccc2)C[C@@]2(C(=O)OC)C1=C[C@H](C(C)(C)C)O[C@@H]2C`, the inhibition was -0.73%.
In the case of `CCOc1ccc2nc(N3CCCN(C(=O)Nc4ccccc4C)CC3)c(C#N)cc2c1`, the inhibition was 1.36%.
On to `CCc1cccc(NC(=O)C2CCCN(S(=O)(=O)c3ccc4[nH]c(=O)ccc4c3)C2)c1` (stereo unspecified), for which the inhibition was 0.8%.
As for `S=c1ccc2ccccc2[nH]1`, the inhibition is 1.87%.
As for `COC(=O)C1=C(C)N(Cc2ccccc2C(F)(F)F)C(=NCC2CC2)NC1c1cccc(Cl)c1` (stereo unspecified), the inhibition is -1.5%.
With `CCOc1cc(C2C(C(=O)OC)=CN(C3CCCC3)C=C2C(=O)OC)cc(Br)c1O`, the inhibition is 62.6% (active).
For `CCCCNc1cccc2c1S(=O)(=O)N[C@@H](C)CO2`, the inhibition was -0.83%.
Take `COC(=O)Cc1nnn2c1[C@H](C)[C@@H](OC)c1cc(Br)ccc1-2`: the inhibition is 0.07%.
As to `COC(=O)C1=C(C(=O)OC)C2C=C(C(C)C)C1C(=O)C2(C)O` (stereo unspecified), the inhibition was -0.26%.
Under `CCOC(=O)N1CCN(C(=O)C[C@H]2C[C@@]3(C(=O)OC)C(=C[C@H](C4CCCC4)O[C@@H]3C)N(Cc3ccccc3)C2=O)CC1` stands -1.34%; under `Cc1ccc2nc(CN(C)C(=O)[C@@H](Cc3ccccc3)NC(=O)[C@H]3O[C@@H](n4ccc(=O)[nH]c4=O)[C@H](O)[C@@H]3O)[nH]c2c1`, -1.8%; under `CCN1C(=O)N[C@@H]2C[C@H](C(=O)N3CCCC3)[C@H](C)[C@H](c3ccccc3)C[C@@H]21`, -1.63%.
With `COC(=O)N1Cc2ccnnc2CC1c1ccccc1Br` (stereo unspecified), the inhibition was -0.32%.
Consider `CC(=O)c1sc(NC(=O)CCCOc2ccccc2C)nc1C`, for which the inhibition was 12% (active).
Under `COc1ccc(-c2ccc3c(n2)CCCN3S(=O)(=O)c2ccc(C)cc2)cc1` stands -0.15%.
For `COC(=O)c1ccc(CN2C(=O)[C@]3(OCCC=C[C@H]3C)c3c(Br)cccc32)cc1` the value was 0.64%.
Under `O=C(OCc1ccccc1F)c1ccc2c(c1)OCCO2` stands -1.71%.
As to `COC(=O)[C@]12C[C@H](CC(=O)NCc3cccc(C(F)(F)F)c3)C(=O)N(Cc3ccc4c(c3)OCO4)C1=C[C@H](COCc1ccccc1)O[C@@H]2C`, the inhibition is -1.16%.
As for `Cc1ccc(-n2ncc3c(=O)n(-c4ccc(C)c(C)c4)c(-c4ccco4)nc32)cc1`, the inhibition is 9.24% (active).
`COc1ccc(S(=O)(=O)Nc2ccc3c(c2)C(=O)N([C@H](C)CO)C[C@H](C)[C@@H](CN(C)C)OCCCC[C@H](C)O3)cc1`: the inhibition is -0.42%.
Under `COc1ccc(SSc2ccc(OC)cc2C(=O)O)c(C(=O)O)c1` stands -0.62%.
Under `COc1cccc(CNC(=O)[C@H]2CCCN2C(=O)[C@H]2CCCN2C(=O)c2ccc(F)cc2)c1` stands -1.74%; under `O=C(Nc1nnc(-c2ccccc2F)s1)c1ccccc1F`, 13.2% (active); under `Cn1c(=S)sc2ccc3ccccc3c21`, 14.2% (active).
Under `COC(=O)C1=C(C)N(Cc2cccc(C(F)(F)F)c2)C(=NCc2ccccc2)NC1c1ccc(Cl)cc1` (stereo unspecified) stands -1.36%; under `Cc1nc(NC(=O)C(C)(C)C)sc1[N+](=O)[O-]`, -0.45%.
On to `Cc1nnc(SCC(=O)NCc2cccs2)[nH]c1=O`, for which the inhibition is 1.17%.
Under `Cc1ccc(-n2c(SCC(=O)NCCC3=CCCCC3)nc3n[nH]c(C)c3c2=N)cc1Cl` stands 35.7% (active).
As to `Cc1ccccc1C(=O)N[C@H](C(=O)N1CCC[C@H]1C(=O)NCc1ccccc1)C(C)C`, the inhibition is -2.77%.
For `O=C(NCCc1ccccn1)c1cc(C(=O)C2CCCCC2)c[nH]1`, the inhibition is 10.2% (active).
Under `COC(=O)[C@H](CC(C)C)NS(=O)(=O)c1c(F)cccc1F` stands -2.8%.
On to `O=C(O)c1ccccc1-c1ccccc1C(=O)Nc1nccs1`, for which the inhibition is 1.5%.
For `CCCNC(=O)CSc1nc(Cc2ccccc2)nc2ccccc12` the value was 0.37%; for `CC(=O)Nc1ccc(S(=O)(=O)N2CCN(S(=O)(=O)c3cccs3)CC2)cc1`, 1.11%.
As for `COc1ccc(-n2nc3c(c2NC(=O)c2ccc(N4C(=O)CCC4=O)cc2)CSC3)cc1`, the inhibition was 0.18%.
With `O=C(NCCc1ccccn1)c1ccc(COc2ccccc2)o1`, the inhibition is -2%.
As to `CC(C)CCNC(=O)c1cccnc1Sc1ccccc1`, the inhibition was -0.45%.
Under `COc1ccc(Cl)cc1NC(=O)CN1CCN(C(=O)N2CCOCC2)CC1` stands 1.73%; under `O=C(NCc1ccccc1)[C@@H]1CCCN1C(=O)[C@H]1CCCN1C(=O)c1cccc(Cl)c1`, -0.83%; under `COc1cccc(CNC(=O)c2cccnc2Sc2ccc(Cl)cc2)c1`, 14.9% (active).
For `COCCNC(=S)N(C)[C@H]1C[C@H]2c3[nH]c4ccccc4c3CCN2C[C@H]1[C@H](C)O` the value was -0.82%; for `CC(C)C(=O)Nc1cccc(NC(=O)c2ccc([N+](=O)[O-])cc2Cl)c1`, -0.82%.
In the case of `COc1ccc(C)cc1NC(=O)CSc1ccc(Cl)cc1`, the inhibition was -1.28%.
On to `COC(=O)c1ccc(NC(=S)Nc2cccc(C)n2)cc1`, for which the inhibition is 17.4% (active).
Under `CC1(C)Cc2ccccc2-c2[nH]c(=S)[nH]c(=O)c21` stands 35% (active).
For `CCn1c(SCC(=O)Nc2cc(C)ccc2C)nnc1-c1cnccn1` the value was 1.97%; for `c1ccc(Cc2ccc(OCCn3ccnc3)cc2)cc1`, -0.66%.
Under `O=S1(=O)c2ccc(Br)cc2-n2nncc2CN1Cc1cccc(Cl)c1` stands 1.6%; under `Cc1cc(Br)cn2c(Cc3ccccc3C(F)(F)F)c(-c3ccc(C#N)cc3)nc12`, 0.29%; under `Nc1nc2c(Br)ccc(Br)c2cc1C(=O)NCCc1ccccc1`, 3.73%.
On to `O=C(CN1CCCSc2ccccc21)N1CCN(S(=O)(=O)c2cccc(F)c2)CC1`, for which the inhibition was -0.88%.
For `COc1ccc(CCNC(=O)COC(=O)c2cnc(Cl)c(Cl)c2)cc1` the value was -0.95%; for `COc1ccc(-n2nnnc2-c2nc3ccccc3s2)cc1`, 14.4% (active); for `CSc1ccc(Oc2cccc3c2S(=O)(=O)N([C@H](C)c2ccccc2)C[C@@H](COCc2ccccc2)O3)cc1C`, -0.66%.
Under `Cc1ccc(F)c(NC(=O)CCOc2ccccc2C)c1` stands -0.27%; under `COc1cccc(-c2cc(CNC(=O)[C@@H](Cc3ccccc3)NC(=O)[C@H]3O[C@@H](n4cnc(C(N)=O)n4)[C@H](O)[C@@H]3O)no2)c1`, -2.73%.
For the compound `COC(=O)[C@]12C[C@H](CC(=O)NCCCCc3ccccc3)C(=O)N(Cc3ccc4c(c3)OCO4)C1=C[C@H](C(C)(C)C)O[C@@H]2C`, the inhibition is 1.2%.
Under `COc1cccc(-n2c(SCC(=O)NC3CCCCC3)nc3n[nH]c(C)c3c2=N)c1` stands 0.99%; under `COC(=O)c1cc2c(c3c4ccccc4n(S(=O)(=O)c4cccc(C)c4)c13)C(=O)N(Cc1ccccc1)C2`, 0.57%.
Turning to `C=CCOc1cccc(C2C(C(=O)c3ccc(C)o3)=C(O)C(=O)N2c2nnc(C)s2)c1` (stereo unspecified), the inhibition is 2.85%.
For `O=C(CN1CCCCCC1)Nc1ccc(S(=O)(=O)N2CCCCC2)cc1` the value was -1.07%; for `COC(=O)[C@]12C[C@H](CC(=O)NCc3ccccc3)C(=O)N(CCC3=CCCCC3)C1=C[C@H](C(C)(C)C)O[C@@H]2C`, -0.45%.
For `FC(F)(F)c1nc(-c2ccccc2)ncc1-c1nnnn1-c1ccccc1` the value was -0.69%.
For `O=C(Nc1c(Br)cc2c(c1Br)Cc1cc([N+](=O)[O-])ccc1-2)C(Cl)Cl`, the inhibition was 17.5% (active).
For `COc1ccc(NC(=O)CC(NC(C)c2ccccc2)C(=O)O)cc1` (stereo unspecified) the value was -1.77%.
Under `CN1CCCc2nc(-c3ccccc3)ccc21` stands -1.37%; under `CCOC(=O)N1CCN(S(=O)(=O)c2ccc(-n3cnnn3)cc2)CC1`, -0.23%; under `COC(=O)[C@]12C[C@H](CC(=O)N3CCN(C(=O)C4CC4)CC3)C(=O)N(Cc3ccc4c(c3)OCO4)C1=C[C@H](C(C)(C)C)O[C@@H]2C`, -1.36%.
Under `O=C(N[C@H](Cc1ccccc1)C(=O)N1CCCN(Cc2cccs2)CC1)[C@H]1O[C@@H](n2ccc(=O)[nH]c2=O)[C@H](O)[C@@H]1O` stands -1.49%.
On to `O=C(COC(=O)c1cccc(Br)c1)Nc1cccc2c1C(=O)c1ccccc1C2=O`, for which the inhibition was 12% (active).
On to `CCn1c(SCC(=O)Nc2cccc(F)c2)nnc1-c1cc2cc(Br)ccc2o1`, for which the inhibition is 24.2% (active).
For `CC(=O)c1cc2c(cc1NC(=O)Cn1nc(-c3ccc(F)cc3)ccc1=O)OCO2` the value was -0.49%.
Under `Nc1ccn([C@@H]2O[C@H](C(=O)N[C@H]3CCCCNC3=O)[C@@H](O)[C@H]2O)c(=O)n1` stands -0.25%.
Take `CC(C)[C@H]1COCCS(=O)(=O)N1Cc1ccccc1-c1cccc2c1sc1ccccc12`: the inhibition was -1.17%.
Under `CC1CCN(S(=O)(=O)c2ccc3[nH]c(=O)ccc3c2)CC1` stands 0.02%; under `Clc1cccc2c1C1CC2CCN1Cc1ccccc1` (stereo unspecified), -1.15%.
On to `CCOc1ccc2cc(C#N)c(SCC(=O)OC)nc2c1`, for which the inhibition is 33.3% (active).
As to `CCOC(=O)C1CSCCS(=O)(=O)N1Cc1ccc(Cl)cc1` (stereo unspecified), the inhibition was -1.82%.
With `CCc1c(-c2ccccc2OC)ncn1CCc1ccccc1OC`, the inhibition was 0.74%.
On to `COc1ccccc1C(=O)N1O[C@]23C=C[C@]14C[C@@H](O)CC[C@]4(C)C2CC[C@]1(C)[C@@H]([C@H](C)/C=C/[C@H](C)C(C)C)CC[C@H]13` (stereo partly specified), for which the inhibition is 0.64%.
For `CCCCCCCCN1C(=O)[C@@H](CC(=O)N2CCN(C(=O)OCC)CC2)C[C@@]2(C(=O)OC)C1=C[C@H](C1CCCC1)O[C@@H]2C` the value was -1.72%.
